Inconclusive results are not listed. Active and inactive are the calls of the source. Calls follow the shape of the full dose curve.
What follows are compounds tested against Vitamin D3 receptor (Homo sapiens) (UniProt P11473) (assay: qHTS assay for small molecule antagonists of vitamin D receptor signaling (AID 588541;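 also: receptor activated by calcitriol during compound treatment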)). Conditions: HEK293T VDR-UAS-bla, beta-lactamase ratio, antagonist mode; series mostly up to 76.7 µM.
Text: NIH Chemical Genomics Center [NCGC]
U.S. Environmental Protection Agency [EPA]
National Institutes of Environmental Health Sciences [NIEHS]
National Toxicology Program [NTP]
The Vitamin D receptor (VDR) is a member of nuclear hormone receptor superfamily and it plays a critical role in calcium homeostasis and bone metabolism. It plays a role in inducing cell differentiation, inhibiting cell growth and in thrombogenicity. So, VDR that mediates these effects represents a pharmacological target in prevention and treatment of hyperproliferative malignancies, such as cancer and psoriasis, cardiovascular, immunological, inflammatory and renal diseases etc.
NCGC Assay Protocol Summary
Using a beta-lactamase reporter-gene under control of Vitamin D receptor (VDR) response element, a cell-based assay [GeneBLAzer (VDR -UAS-bla assay developed by Invitrogen] was used to measure VDR ligands signaling. GeneBLAzer VDR -UAS-bla HEK293T cells were used with assay medium containing 2% charcoal-stripped FBS. The assay was performed in clear bottom black Greiner 1536-well plates. Library compounds were measured for their ability to inhibit the reporter gene activity. Compounds were screened in a titration series in 1536-well format. The fluorescence intensity (405 nm excitation, 460/530 nm emission) was measured using an EnVision plate reader. Data was normalized relative to 1-alpha,25-Dihydroxy vitaminD3 control (50 nM, 100%) and DMSO only wells (basal, 0%). Concentration-response titration points for each compound were fitted to the Hill equation yielding concentrations of half-maximal inhibition (IC50) and maximal response (efficacy) values.
qHTS protocol for VDR beta-lactamase assay in antagonist mode
[Step] [Parameter] [Value] [Description]
1. Reagent; 5 uL; 2000 cells/well
2. Incubation; 37 C for 5 hrs
4. Controls (DMSO); 23 nL,
5. Agonist (Stimulator); 1uL; 1-alpha,25-Dihydroxy vitaminD3 at 50 nM and 3 nM final concentrations
6. Incubation; 37 C for 16 hrs
7. Detection reagent; 1 uL of CCF4-dye
8. Incubation; RT for 2 hrs
9. Detection; Fluorescence; Envision plate reader

Sequence of Vitamin D3 receptor (Homo sapiens) (P11473 whole entry, looked up): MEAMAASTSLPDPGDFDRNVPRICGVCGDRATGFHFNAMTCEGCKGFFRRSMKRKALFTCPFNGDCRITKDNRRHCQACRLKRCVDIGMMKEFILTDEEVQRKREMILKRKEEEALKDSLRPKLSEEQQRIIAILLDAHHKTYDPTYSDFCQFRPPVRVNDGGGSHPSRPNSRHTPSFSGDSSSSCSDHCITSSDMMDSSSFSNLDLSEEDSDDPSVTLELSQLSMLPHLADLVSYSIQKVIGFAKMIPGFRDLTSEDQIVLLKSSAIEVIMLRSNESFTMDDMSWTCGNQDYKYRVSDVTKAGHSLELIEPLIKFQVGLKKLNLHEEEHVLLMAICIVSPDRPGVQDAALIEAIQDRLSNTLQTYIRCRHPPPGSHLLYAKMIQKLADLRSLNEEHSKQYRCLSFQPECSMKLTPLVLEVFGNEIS

| Compound | outcome |
| --- | --- |
| CC(C)=CCC/C(C)=C/CO | inactive |
| COc1ccc(O)cc1 | inactive |
| CC(=O)NS(=O)(=O)c1ccc(N)cc1 | inactive |
| Cc1ccc(C(C)C)c(O)c1 | inactive |
| O=C(O)CCCCC1CCSS1 (stereo not given) | inactive |
| CCCCCCCCCCCCCCCCCCO | inactive |
| O=C(c1ccccc1)C(O)c1ccccc1 (stereo not given) | inactive |
| COC(=O)c1ccc(O)cc1 | inactive |
| Cc1cc(=O)[nH]c(=S)[nH]1 | inactive |
| CCCCOC(=O)c1ccc(N)cc1 | inactive |
| CC[N+](CC)(CC(=O)Nc1c(C)cccc1C)Cc1ccccc1 | inactive |
| C=CCNC(N)=S | inactive |
| Cc1c(N(C)C)c(=O)n(-c2ccccc2)n1C | inactive |
| CCCCCCCC(=O)OCC(COC(=O)CCCCCCC)OC(=O)CCCCCCC | inactive |
| CC(=O)Nc1ccccc1 | inactive |
| Cc1c(C(=O)NCCO)[n+](=O)c2ccccc2n1[O-] | inactive |
| CCCCCC(N)=O | inactive |
| CC(=O)OCC(COC(C)=O)OC(C)=O | inactive |
| CCN(CC)C(=O)c1cccc(C)c1 | inactive |
| OC[C@@H](O)[C@@H](O)[C@H](O)[C@H](O)CO | inactive |

— PubChem BioAssay (NCATS)
